Laboratory results published in PubChem BioAssay (EPA / NIEHS).
Where “and” joins values, the source holds several entries; their conditions need not be identical. Equal values may be shown once. Records with an inconclusive call do not appear. Some structures have more than one record in an assay (separate samples or runs), and their calls can disagree. Calls of active or inactive are those of the source. The calls were made as follows, unless noted: active = hit-call score of the fitted dose curve at least 0.9, where 1 is the maximum; inactive = score below 0.9.

Columns and labels:
[1] = ATG_TAL_CIS: Attagene CIS-FACTORIAL HepG2 Assay for human TAL Basal Promoter (AID 2282966); settings: HepG2 Attagene cis-factorial TAL promoter reporter; actives raise or lower the signal;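 also: background control endpoint measuring basal TAL promoter reporter mRNA not a specific factor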
Method in brief: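 In this cell-based multiplex, HepG2 liver cells bearing cis-promoter reporter constructs are dosed for 24 hours. Total RNA is reverse-transcribed and amplified, labelled fragments are sized by capillary electrophoresis, and signal changes are fitted bidirectionally versus DMSO.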

[2] = ATG_TGFb_CIS: Attagene CIS-FACTORIAL HepG2 Assay for human Transforming Growth Factor (TGF) (AID 2282967); settings: HepG2 Attagene CIS TGFb reporter, mRNA transcription; actives raise or lower the signal
Method in brief: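 Cells were dosed for 24 hours, after which total RNA was reverse-transcribed and reporter sequences amplified, labeled and sized by capillary electrophoresis. Activity was fitted in both directions against DMSO.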

[3] = ATG_VDRE_CIS: Attagene CIS-FACTORIAL HepG2 Assay for human Vitamin D Receptor Element (VDRE) (AID 2282968); settings: HepG2 VDRE cis-reporter transcription, actives raise or lower the signal
Method in brief: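 RT-PCR/CE readout of reporter mRNA; HepG2, transient transfection, 24 h dosing; DMSO baseline; bidirectional analysis.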

[4] = biological target: X-box-binding protein 1 (Homo sapiens) (UniProt P17861); experiment: ATG_Xbp1_CIS: Attagene CIS-FACTORIAL HepG2 Assay for human X-box Binding Protein 1 (XBP1) (AID 2282972); settings: HepG2 XBP1 cis-element reporter, Attagene multiplex; actives raise or lower the signal
Method in brief: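 After a 24-hour chemical exposure of HepG2 cells carrying cis-regulated reporters, reporter mRNA levels are assessed. Quantification uses RT-PCR, 6-FAM labelling and capillary electrophoresis. Gain- or loss-of-signal is fitted against DMSO.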

[5] = ATG_M_19_TRANS: Attagene TRANS-FACTORIAL HepG2 Assay for M19 Transcription Factor (Internal Marker) (AID 2282974; active = hit-call score of the fitted dose curve at least 0.9, where 1 is the maximum); settings: HepG2 Attagene TRANS-FACTORIAL M19 internal marker reporter
Method in brief: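 Multiplexed TRANS format: HepG2 liver cells bearing transient GAL4-UAS reporter units, chemical treatment 24 h, reporter transcripts quantified by RT-PCR plus capillary electrophoresis. DMSO defines baseline.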

[6] = ATG_GAL4_TRANS: Attagene TRANS-FACTORIAL HepG2 Assay for GAL4 (Internal Marker) (AID 2282976; active = hit-call score of the fitted dose curve at least 0.9, where 1 is the maximum); settings: HepG2 Attagene TRANS GAL4 internal marker reporter
Method in brief: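 RT-PCR/capillary electrophoresis readout of reporter mRNA. HepG2, transient MRTU transfection (GAL4-UAS reporters), 24 h compound exposure. Background-control endpoint, positive direction vs DMSO baseline.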

[7] = biological target: Nuclear receptor subfamily 1 group I member 3 (Homo sapiens) (UniProt Q14994); experiment: ATG_CAR_TRANS: Attagene TRANS-FACTORIAL HepG2 Assay for human Constitutive Androstane Receptor (CAR) (AID 2282969; active = hit-call score of the fitted dose curve at least 0.9, where 1 is the maximum;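 also: activators raise reporter mRNA above DMSO so AC50 marks induction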); settings: HepG2 Attagene TRANS-FACTORIAL CAR reporter
Method in brief: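 HepG2 cells transiently transfected with multiplexed GAL4-UAS reporter units expressing chimeric NR-Gal4 proteins; compound exposure 24 h. Reporter mRNA measured by RT-PCR, 6-FAM labelling, HpaI digestion and capillary electrophoresis; gain-of-signal fitted against DMSO baseline.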

[8] = biological target: Estrogen receptor (Homo sapiens) (UniProt P03372); experiment: ATG_ERa_TRANS: Attagene TRANS-FACTORIAL HepG2 Assay for human Estrogen Receptor alpha (ERa) (AID 2282970; active = hit-call score of the fitted dose curve at least 0.9, where 1 is the maximum); settings: HepG2 Attagene TRANS ERa GAL4 reporter, mRNA
Method in brief: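 After 24 h of compound treatment, RNA from HepG2 cells bearing transfected GAL4-UAS reporter constructs is converted to cDNA, amplified and fluorescently labelled. Capillary electrophoresis resolves the ERa-linked reporter; DMSO serves as negative control.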

[9] = biological target: Glucocorticoid receptor (Homo sapiens) (UniProt P04150); experiment: ATG_GR_TRANS: Attagene TRANS-FACTORIAL HepG2 Assay for human Glucocorticoid Receptor (GR) (AID 2282978; active = hit-call score of the fitted dose curve at least 0.9, where 1 is the maximum;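 also: activators score as hits since higher reporter transcript over DMSO is fitted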); settings: HepG2 Attagene TRANS GR reporter, mRNA transcription
Method in brief: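 Transiently transfected HepG2 cells express chimeric NR-GAL4 proteins acting on GAL4-UAS reporter units. Compounds are applied for 24 h. mRNA induction over DMSO is measured by capillary electrophoresis.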

[10] = biological target: Steroid hormone receptor ERR1 (Homo sapiens) (UniProt P11474); experiment: ATG_ERRa_TRANS: Attagene TRANS-FACTORIAL HepG2 Assay for human Estrogen-Related Receptor alpha (ERRa) (AID 2282971; active = hit-call score of the fitted dose curve at least 0.9, where 1 is the maximum); settings: HepG2 Attagene TRANS reporter, ERRa transactivation
Method in brief: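 Transfected HepG2, 24 h dosing, ERRa-Gal4 chimera driving GAL4-UAS reporter. Readout: reporter mRNA via RT-PCR plus capillary electrophoresis (fluorescence). Positive direction vs DMSO control.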

Chain of Nuclear receptor subfamily 1 group I member 3 (Homo sapiens) (Q14994 whole entry, looked up, the tested form may be a part): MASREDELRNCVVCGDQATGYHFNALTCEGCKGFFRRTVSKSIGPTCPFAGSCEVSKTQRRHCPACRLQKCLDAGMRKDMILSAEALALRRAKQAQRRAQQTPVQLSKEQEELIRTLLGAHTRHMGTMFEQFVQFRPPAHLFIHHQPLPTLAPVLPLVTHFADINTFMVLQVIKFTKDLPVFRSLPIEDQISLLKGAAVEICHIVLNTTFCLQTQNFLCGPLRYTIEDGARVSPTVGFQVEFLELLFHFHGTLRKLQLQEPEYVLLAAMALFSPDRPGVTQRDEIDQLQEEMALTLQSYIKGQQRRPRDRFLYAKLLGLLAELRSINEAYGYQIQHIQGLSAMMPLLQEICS
Chain of Estrogen receptor (Homo sapiens) (P03372 whole entry, looked up, the tested form may be a part): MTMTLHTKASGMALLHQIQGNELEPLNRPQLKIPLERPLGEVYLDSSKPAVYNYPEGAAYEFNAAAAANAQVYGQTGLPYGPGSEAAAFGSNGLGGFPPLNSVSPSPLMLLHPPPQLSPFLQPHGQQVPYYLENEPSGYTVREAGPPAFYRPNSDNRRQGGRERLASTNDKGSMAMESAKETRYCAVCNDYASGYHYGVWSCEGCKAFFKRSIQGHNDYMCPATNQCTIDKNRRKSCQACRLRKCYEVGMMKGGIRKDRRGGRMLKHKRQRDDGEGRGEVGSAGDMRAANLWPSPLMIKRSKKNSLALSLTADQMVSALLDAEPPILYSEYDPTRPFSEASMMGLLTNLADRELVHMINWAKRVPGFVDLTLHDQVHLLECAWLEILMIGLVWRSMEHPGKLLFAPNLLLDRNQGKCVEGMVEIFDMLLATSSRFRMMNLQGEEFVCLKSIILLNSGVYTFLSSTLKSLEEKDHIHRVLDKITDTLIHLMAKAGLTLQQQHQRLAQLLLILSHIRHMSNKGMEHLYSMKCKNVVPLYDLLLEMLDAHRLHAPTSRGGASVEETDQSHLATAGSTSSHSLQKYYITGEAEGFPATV
Chain of Steroid hormone receptor ERR1 (Homo sapiens) (P11474 whole entry, looked up, the tested form may be a part): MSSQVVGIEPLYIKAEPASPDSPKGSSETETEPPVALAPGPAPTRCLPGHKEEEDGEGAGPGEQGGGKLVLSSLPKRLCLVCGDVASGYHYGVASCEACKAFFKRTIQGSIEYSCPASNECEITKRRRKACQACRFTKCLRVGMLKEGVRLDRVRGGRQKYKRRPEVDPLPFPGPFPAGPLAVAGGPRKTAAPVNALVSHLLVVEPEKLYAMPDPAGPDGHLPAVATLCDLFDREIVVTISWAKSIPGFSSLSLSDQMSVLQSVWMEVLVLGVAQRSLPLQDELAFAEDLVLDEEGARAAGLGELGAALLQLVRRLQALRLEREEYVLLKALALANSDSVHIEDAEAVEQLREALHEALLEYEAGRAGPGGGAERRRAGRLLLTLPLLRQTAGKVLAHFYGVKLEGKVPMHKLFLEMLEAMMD
Chain of Glucocorticoid receptor (Homo sapiens) (P04150 whole entry, looked up, the tested form may be a part): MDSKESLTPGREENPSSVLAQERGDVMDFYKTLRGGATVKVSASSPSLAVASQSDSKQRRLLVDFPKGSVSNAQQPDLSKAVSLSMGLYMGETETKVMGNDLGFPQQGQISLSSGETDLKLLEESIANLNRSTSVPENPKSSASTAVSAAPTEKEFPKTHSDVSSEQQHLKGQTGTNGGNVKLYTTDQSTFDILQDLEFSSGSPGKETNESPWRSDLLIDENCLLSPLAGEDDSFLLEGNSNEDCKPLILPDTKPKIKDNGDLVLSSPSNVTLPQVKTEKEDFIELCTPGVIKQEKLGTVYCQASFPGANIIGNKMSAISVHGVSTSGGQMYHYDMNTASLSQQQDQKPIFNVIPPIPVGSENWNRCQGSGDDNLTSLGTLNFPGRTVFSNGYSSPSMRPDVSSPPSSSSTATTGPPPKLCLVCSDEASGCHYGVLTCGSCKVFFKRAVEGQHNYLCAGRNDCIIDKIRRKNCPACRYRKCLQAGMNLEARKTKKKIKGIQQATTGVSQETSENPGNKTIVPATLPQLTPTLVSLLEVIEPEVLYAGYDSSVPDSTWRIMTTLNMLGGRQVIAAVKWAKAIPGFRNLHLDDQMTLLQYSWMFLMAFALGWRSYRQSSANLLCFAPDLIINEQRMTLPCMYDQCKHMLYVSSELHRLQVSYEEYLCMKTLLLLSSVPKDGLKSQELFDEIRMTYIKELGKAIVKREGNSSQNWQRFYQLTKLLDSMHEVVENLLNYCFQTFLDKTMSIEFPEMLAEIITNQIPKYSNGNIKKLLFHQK
Chain of X-box-binding protein 1 (Homo sapiens) (P17861 whole entry, looked up): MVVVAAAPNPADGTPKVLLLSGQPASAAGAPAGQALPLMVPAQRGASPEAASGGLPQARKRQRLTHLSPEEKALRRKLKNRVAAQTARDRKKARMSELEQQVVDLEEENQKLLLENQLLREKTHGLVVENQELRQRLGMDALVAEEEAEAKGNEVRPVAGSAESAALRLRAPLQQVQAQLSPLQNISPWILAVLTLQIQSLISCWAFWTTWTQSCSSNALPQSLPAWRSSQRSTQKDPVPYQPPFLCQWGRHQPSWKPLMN

Row | Structure (SMILES) | AC50 [1] | outcome [1] | outcome [2] | AC50 [3] | outcome [3] | AC50 [4] | outcome [4] | outcome [5] | outcome [6] | outcome [7] | outcome [8] | outcome [9] | outcome [10] | AC50 [2]
1 | CC(=O)O[C@]1(C(C)=O)CC[C@H]2[C@@H]3C=C(Cl)C4=CC(=O)[C@@H]5C[C@@H]5[C@]4(C)[C@H]3CC[C@@]21C | 47.7 µM (active) | inactive | inactive | 24.1 µM (active) | inactive | 45.5 µM (active) and 51.8 µM (active) and 43 µM (active) | inactive | inactive | inactive | – | – | – | – | –
2 | O=C(NS(=O)(=O)/C=C/c1cccs1)c1ccc(F)cc1Br | – | inactive | inactive | – | inactive | – | inactive | inactive | inactive | inactive | inactive | – | – | –
3 | COc1ccc(OC(F)(F)F)cc1CN[C@H]1CCCN[C@H]1c1ccccc1 | – | inactive | inactive | 4.99 µM (active) | – | – | inactive | inactive | – | inactive | inactive | – | – | –
4 | CSc1ccc(Oc2ccc(S(N)(=O)=O)cc2CN(C)C)cc1C | – | inactive | inactive | 29.8 µM (active) | – | – | inactive | inactive | inactive | inactive | inactive | – | – | –
5 | CCCCCCCCCCCCCCCCO | – | inactive | inactive | – | inactive | – | inactive | – | – | inactive | inactive | inactive | – | –
6 | C/C=C/C=C/C(=O)O | – | inactive | inactive | – | inactive | – | inactive | inactive | inactive | inactive | – | – | – | –
7 | Cc1cn([C@H]2C=C[C@@H](CO)O2)c(=O)[nH]c1=O | – | inactive | inactive | – | inactive | – | inactive | inactive | – | inactive | – | – | – | –
8 | CCCC(=O)O | – | inactive | inactive | – | inactive | – | inactive | inactive | – | inactive | – | – | inactive | –
9 | CCCCCCC(C=O)=Cc1ccccc1 | – | inactive | inactive | – | inactive | 60 µM (active) | inactive | inactive | inactive | inactive | – | inactive | – | –
10 | NCCOCCOCCN | – | inactive | inactive | – | inactive | – | inactive | inactive | – | inactive | – | inactive | – | –
11 | CCCCc1nc2cccnc2n1Cc1ccc(-c2ccccc2-c2nnn[nH]2)cc1 | – | inactive | inactive | – | inactive | – | inactive | inactive | – | inactive | inactive | inactive | – | –
12 | CC(C)(C)c1ccccc1 | – | inactive | inactive | – | inactive | – | inactive | – | – | inactive | – | – | – | –
13 | CCCCC(CC)CO (stereo not given) | – | inactive | inactive | – | inactive | – | inactive | – | – | inactive | – | inactive | – | –
14 | CCN(CC)CCOc1ccc(C(=C(Cl)c2ccccc2)c2ccccc2)cc1 | 13.1 µM (active) | inactive | inactive | 3.11 µM (active) and 6.33 µM (active) and 1.3 µM (active) | inactive | 11.2 µM (active) | inactive | inactive | inactive | – | – | inactive | – | 3.11 µM (active)
15 | CC(=O)S[C@H](C(=O)N[C@H]1Cc2ccccc2[C@H]2CCC[C@@H](C(=O)O)N2C1=O)C(C)C | – | inactive | inactive | – | inactive | – | inactive | inactive | – | inactive | – | inactive | inactive | –
16 | O=C1CCCCC1 | – | inactive | inactive | – | inactive | – | inactive | – | inactive | inactive | inactive | inactive | inactive | –
17 | CC1=C(C)S(=O)(=O)CCS1(=O)=O | – | inactive | inactive | – | inactive | – | inactive | – | – | inactive | inactive | – | – | –
18 | C=CCCCCCCCCCCCC | – | inactive | inactive | – | inactive | – | inactive | inactive | – | inactive | – | inactive | – | –
